In PubChem BioAssay (NCATS):
Results filed as inconclusive are left out. Calls of active or inactive are those of the source. Unless noted, calls follow the shape of the dose curve; as a rule, active = well fitted curve in the direction sought with a large enough effect; inconclusive = small, poorly fitted or top-dose-only effect, or another doubt; inactive = no such curve, though single readings can be large; an effect the other way counts as inactive or inconclusive.

Legend:
[1] = qHTS Validation Assay to Find Inhibitors of Chronic Active B-Cell Receptor Signaling (AID 485345; active = well fitted curve in the direction sought with a large enough effect in the main read-out, with a control signal flat, not every such curve was filed as active;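 also: 0% = untreated basal cells and 100% = 10 µM MG-132 proteasome inhibitor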)
How it was run: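 Read-out: ratio of filter-corrected green (IkappaBalpha fusion) to red (native) luciferase signal in doxycycline-induced TMD8 cells after 4 h at 37C. Titration spanned 46 uM–3 nM; Data were normalised to basal cells and 10 uM MG-132 wells.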

[2] = biological target: Beta-2 adrenergic receptor (Homo sapiens) (UniProt P07550); experiment: qHTS validation assay of beta-arrestin-biased ligands of beta2-adrenergic receptor (AID 485366); also: 0% is about no effect
How it was run: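 Tango cells expressing recombinant beta2-AR and beta-arrestin with tTA-driven luciferase, in DMEM with 1% FBS. Compounds were titrated up to 46 microM for 18 hr at 37 degrees C. Luminescence was read 15 min after substrate; curves were fitted and class-assigned.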

[3] = Quantitative high throughput screen for delayed death inhibitors of the malarial parasite plastid, 96 hour incubation (AID 488745); also: series mostly up to about 29 µM; % is scaled to controls: 0 for no effect and ±100 for the full control effect; nearly all actives have a fitted effect of over 70% in size
How it was run: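 P. falciparum carrying an integrated firefly luciferase reporter, grown in erythrocytes (2% hematocrit, 0.1% parasitemia final) in RPMI 1640/0.5% Albumax, was exposed to compound for 96 h (two generations) at 37 C, 5% CO2. Luminescence decrease indicated growth inhibition.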

[4] = Quantitative high throughput screen for delayed death inhibitors of the malarial parasite plastid, 48 hour incubation (AID 488752); also: % is scaled to controls: 0 for no effect and ±100 for the full control effect; nearly all actives have a fitted effect of over 65% in size
How it was run: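 Erythrocytes infected with P. falciparum carrying an integrated firefly luciferase reporter (2% hematocrit, 0.1% parasitemia final) were exposed to compounds in RPMI 1640/0.5% Albumax for 48 h at 37 C, 5% CO2. Growth inhibition was scored as reduced luminescence.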

[5] = biological target: Thioredoxin reductase 1, cytoplasmic (Rattus norvegicus) (UniProt O89049); experiment: qHTS Assay for Substrates of Mammalian Selenoprotein Thioredoxin Reductase 1 (TrxR1) (AID 488772);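 also: NADPH fluorescence in the first read after selenite addition and not the 8 min delta; series mostly up to about 57 µM; 0% is about no effect; a drop in NADPH fluorescence below the no-compound background marks a TrxR1 substrate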
How it was run: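 Quantitative HTS in Tris-HCl buffer at pH 7.5 with EDTA and Tween-20, using rat TrxR1, 400 uM NADPH and 400 uM selenite (final). A fall in initial NADPH fluorescence relative to background marked substrate behaviour.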

[6] = biological target: Thioredoxin reductase 1, cytoplasmic (Rattus norvegicus) (UniProt O89049); experiment: qHTS Assay for Inhibitors of Mammalian Selenoprotein Thioredoxin Reductase 1 (TrxR1) (AID 488773); conditions: Potency: inhibition;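 also: drop in NADPH fluorescence over an 8 min run after selenite addition; series mostly up to about 57 µM; % is scaled to controls: 0 for no effect and ±100 for the full control effect; nearly all actives have a fitted effect of over 40% in size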
How it was run: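 Steps: enzyme (90 nM) plus NADPH (400 uM final), 5 min at ~22 deg C; compound added, 15 min; selenite (400 uM final) added; fluorescence followed for 8 min. Concentration-response curves derived from the normalized delta values.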

[7] = biological target: Flap endonuclease 1 (Homo sapiens) (UniProt P39748); experiment: qHTS Validation Assay for the Inhibitors of Human Flap endonuclease 1 (FEN1) (AID 488816); also: % is scaled to controls: 0 for no effect and ±100 for the full control effect
How it was run: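 Readings taken at 0 and 15 min after starting the reaction with 50 nM (final) substrate supplied the signal. Compounds had first sat with 10 nM FEN1 reagent for 15 min at room temperature. Values come from Hill-equation concentration-response fits.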

[8] = biological target: M-phase phosphoprotein 8 (Homo sapiens) (UniProt Q99549); experiment: qHTS Validation Assay for Inhibitors for MPP8 Chromodomain Interactions with Methylated Histone Tails (AID 488949);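 also: AlphaScreen signal from MPP8 chromodomain bound to biotinylated H3K9me3 peptide; top concentration of the series differs between compounds; % is scaled to controls: 0 for no effect and ±100 for the full control effect; nearly all actives have a fitted effect of over 55% in size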
How it was run: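 AlphaScreen read-out: streptavidin donor and nickel chelate acceptor beads (final 10 ug/mL), 30 min in the dark at RT. Complex of 50 nM MPP8 and 50 nM b-H3(1-18)K9me3 peptide had been exposed to compounds for 30 min beforehand.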

[9] = biological target: Chromobox protein homolog 1 (Homo sapiens) (UniProt P83916); experiment: qHTS Validation Assay for Inhibitors of HP1-beta Chromodomain Interactions with Methylated Histone Tails (AID 488953);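 also: loss of AlphaScreen luminescence from HP1-beta binding biotinylated H3K9me3 peptide; series mostly up to about 110 µM; % is scaled to controls: 0 for no effect and ±100 for the full control effect; nearly all actives have a fitted effect of over 50% in size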
How it was run: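 HP1-beta (50 nM) was preincubated 30 min at room temperature with biotinylated H3(1-18)K9me3 peptide (50 nM) in PBS pH 7.4, 0.01% Tween-20, then with compounds 30 min. AlphaScreen signal was read after streptavidin donor/nickel chelate acceptor beads (10 ug/mL final).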

[10] = biological target: Transient receptor potential cation channel subfamily V member 1 (Homo sapiens) (UniProt Q8NER1); experiment: HTS Assay for Compounds that Act as Enhancers of the Vanilloid Receptor 1 (AID 488979); also: 0% is about no effect
How it was run: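 Calcium influx kinetics via Fluo-8 (480/520 nm) in TRPV1-expressing cells, 2000/well cultured overnight at 35.5C. Compound-alone read 3 min (agonist phase), followed by EC20 capsaicin challenge for 2 min (enhancer phase).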

[11] = biological target: Thyrotropin receptor (Homo sapiens) (UniProt P16473); experiment: qHTS Assay for Antagonists of the Thyroid Stimulating Hormone Receptor (AID 488980); also: series mostly up to about 58 µM; 0% is about no effect
How it was run: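 TSHR-HEK293 cells; 70 uM RO 20-1724 PDE inhibitor; compound + EC80 TSH (4 nM final); anti-cAMP cryptate antibody/cAMP-d2 in lysis buffer, 30 min RT; HTRF 665/620 nm read.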

[12] = biological target: D(1A) dopamine receptor (Homo sapiens) (UniProt P21728); experiment: HTS Assay for Allosteric Agonists of the Human D1 Dopamine Receptor: Primary Screen for Agonists (AID 488981); also: 0% is about no effect
How it was run: (§1)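 Calcium flux in an inducible, force-coupled HEK293 Trex D1 line (overnight at 30 C): agonist mode is the 180 s kinetic read after compound; potentiator mode is the following 180 s read after dopamine at EC20.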

[13] = biological target: D(1A) dopamine receptor (Homo sapiens) (UniProt P21728); experiment: HTS Assay for Allosteric Agonists of the Human D1 Dopamine Receptor: Primary Screen for Potentiators (AID 488982); also: 0% is about no effect
How it was run: as §1

[14] = biological target: D(1A) dopamine receptor (Homo sapiens) (UniProt P21728); experiment: HTS Assay for Allosteric Agonists of the Human D1 Dopamine Receptor: Primary Screen for Antagonists (AID 488983);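 also: calcium flux response to an EC80 dopamine challenge measured with no-wash dye; % is scaled to controls: 0 for no effect and ±100 for the full control effect; nearly all actives have a fitted effect of over 65% in size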
How it was run: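 Tetracycline-induced HEK293 T-REx cells expressing force-coupled D1 were plated overnight at 30 C, dye-loaded for calcium, and read kinetically. Compounds were pinned in, then an EC80 dopamine challenge followed after 180 s to reveal antagonism.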

[15] = Validation screen for small molecules that induce genotoxicity in human embryonic kidney (HEK293T) cells expressing luciferase-tagged ELG1 (AID 493106); also: 0% is about no effect
How it was run: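 HEK293T cells expressing luciferase-tagged ELG1 were exposed to compound or DMSO vehicle for 16 hr at 37 °C, 5% CO2. Genotoxic stress raises ELG1 levels, so increased luciferase signal after ONE-Glo addition and 30 min at room temperature marks hits.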

[16] = biological target: ATPase family AAA domain-containing protein 5 (Homo sapiens) (UniProt Q96QE3); experiment: Validation screen for small molecules that inhibit ELG1-dependent DNA repair in human embryonic kidney (HEK293T) cells expressing luciferase-tagged ELG1 (AID 493107);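 also: cells co-treated with the DNA-damaging agent 5-fluorouridine alongside compound; series mostly up to about 46 µM; % is scaled to controls: 0 for no effect and ±100 for the full control effect; inhibitors lower the ELG1-luciferase luminescence signal; nearly all actives have a fitted effect of over 70% in size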
How it was run: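 HEK293T cells expressing luciferase-tagged ELG1 were co-treated with 5-fluorouridine and compound or DMSO for 16 hr at 37 °C, 5% CO2. Luciferase activity was then read with ONE-Glo after 30 min at room temperature; suppressed signal indicates blocked ELG1 function.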

[17] = biological target: Thyrotropin-releasing hormone receptor (Homo sapiens) (UniProt P34981); experiment: qHTS for Small Molecule Agonists and Allosteric Enhancers of Human TRH Receptor: Validation Screen for Agonists (AID 493127;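 active = calcium activation more than 3 SD above the typical response in the agonist read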;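 also: intracellular calcium rise by fluo-8 fluorescence before TRH EC20 addition; 0% is about no effect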); conditions: TRH receptor agonist cell assay; at 2 µM; hits give high values
How it was run: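 TRHR-expressing cells were plated overnight in serum-containing medium, then loaded with fluo-8 calcium dye at room temperature for 30 min–1.5 h. After a 10 s baseline, compound was pin-transferred and calcium fluorescence (ex 480/em 530) read kinetically for agonist response.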

[18] = Nrf2 qHTS screen for inhibitors: Validation (AID 493153; active = well fitted inhibition curve with a large enough effect in the main read-out, with a control signal flat, not every such curve was filed as active; also: series mostly up to about 46 µM; % of control where 0% means no effect); conditions: Potency: luciferase luminescence; viability change: measured here: cytotoxicity max response
How it was run: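 A549 cells carrying an ARE-driven firefly luciferase reporter, in 5% FBS OPTI-MEM, were treated with compounds in concentration-response for 18-24 h at 37°C. Viability was read by CellTiter-Fluor fluorescence, then Nrf2 activity by luciferase luminescence.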

Sequence of D(1A) dopamine receptor (Homo sapiens) (P21728 whole entry, looked up): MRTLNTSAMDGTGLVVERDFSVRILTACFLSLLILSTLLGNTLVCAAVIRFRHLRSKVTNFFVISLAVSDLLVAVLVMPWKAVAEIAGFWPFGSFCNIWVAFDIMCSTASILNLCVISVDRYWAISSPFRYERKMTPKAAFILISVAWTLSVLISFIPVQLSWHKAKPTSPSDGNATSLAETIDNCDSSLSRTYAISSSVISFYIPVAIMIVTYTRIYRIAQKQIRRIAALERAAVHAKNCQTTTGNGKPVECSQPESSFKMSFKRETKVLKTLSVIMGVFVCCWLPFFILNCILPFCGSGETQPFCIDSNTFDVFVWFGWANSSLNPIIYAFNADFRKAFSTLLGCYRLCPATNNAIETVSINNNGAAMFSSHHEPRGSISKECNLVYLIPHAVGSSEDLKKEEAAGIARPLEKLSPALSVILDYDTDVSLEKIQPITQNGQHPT
Sequence of Thioredoxin reductase 1, cytoplasmic (Rattus norvegicus) (O89049 whole entry, looked up): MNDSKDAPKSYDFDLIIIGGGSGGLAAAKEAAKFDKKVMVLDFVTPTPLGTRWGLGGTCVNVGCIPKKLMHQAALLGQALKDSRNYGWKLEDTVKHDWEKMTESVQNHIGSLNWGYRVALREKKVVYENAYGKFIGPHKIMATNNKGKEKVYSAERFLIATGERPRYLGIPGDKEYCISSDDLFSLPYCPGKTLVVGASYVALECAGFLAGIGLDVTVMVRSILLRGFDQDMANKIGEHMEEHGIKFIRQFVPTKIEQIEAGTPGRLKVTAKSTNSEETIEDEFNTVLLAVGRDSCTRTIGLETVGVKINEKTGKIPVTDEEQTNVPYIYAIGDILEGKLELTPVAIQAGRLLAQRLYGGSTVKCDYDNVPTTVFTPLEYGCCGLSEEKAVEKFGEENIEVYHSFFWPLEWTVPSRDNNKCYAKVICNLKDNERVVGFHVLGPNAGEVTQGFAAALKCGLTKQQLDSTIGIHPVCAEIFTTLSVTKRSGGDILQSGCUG
Sequence of M-phase phosphoprotein 8 (Homo sapiens) (Q99549 whole entry, looked up): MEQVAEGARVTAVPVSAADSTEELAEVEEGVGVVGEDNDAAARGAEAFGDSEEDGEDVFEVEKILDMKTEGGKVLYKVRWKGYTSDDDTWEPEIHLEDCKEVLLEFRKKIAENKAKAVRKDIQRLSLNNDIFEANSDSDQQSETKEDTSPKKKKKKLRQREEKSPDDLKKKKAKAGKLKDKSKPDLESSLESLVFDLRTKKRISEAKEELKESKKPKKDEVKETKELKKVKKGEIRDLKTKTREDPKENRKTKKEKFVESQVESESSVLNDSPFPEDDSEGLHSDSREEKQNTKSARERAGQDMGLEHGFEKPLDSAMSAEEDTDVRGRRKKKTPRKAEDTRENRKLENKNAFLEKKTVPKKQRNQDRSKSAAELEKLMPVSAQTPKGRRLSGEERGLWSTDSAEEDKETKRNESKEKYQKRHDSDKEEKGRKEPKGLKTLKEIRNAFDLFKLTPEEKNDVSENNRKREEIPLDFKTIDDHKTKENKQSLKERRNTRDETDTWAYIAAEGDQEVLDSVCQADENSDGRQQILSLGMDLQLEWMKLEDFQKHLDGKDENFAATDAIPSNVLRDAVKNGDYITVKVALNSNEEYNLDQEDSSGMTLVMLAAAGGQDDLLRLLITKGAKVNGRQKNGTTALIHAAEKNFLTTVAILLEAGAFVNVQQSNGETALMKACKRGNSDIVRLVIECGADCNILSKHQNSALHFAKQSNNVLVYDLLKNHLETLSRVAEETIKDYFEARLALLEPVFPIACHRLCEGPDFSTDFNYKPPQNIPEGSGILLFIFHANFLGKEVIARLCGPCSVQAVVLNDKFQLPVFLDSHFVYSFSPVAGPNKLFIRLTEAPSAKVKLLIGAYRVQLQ
Sequence of Thyrotropin-releasing hormone receptor (Homo sapiens) (P34981 whole entry, looked up): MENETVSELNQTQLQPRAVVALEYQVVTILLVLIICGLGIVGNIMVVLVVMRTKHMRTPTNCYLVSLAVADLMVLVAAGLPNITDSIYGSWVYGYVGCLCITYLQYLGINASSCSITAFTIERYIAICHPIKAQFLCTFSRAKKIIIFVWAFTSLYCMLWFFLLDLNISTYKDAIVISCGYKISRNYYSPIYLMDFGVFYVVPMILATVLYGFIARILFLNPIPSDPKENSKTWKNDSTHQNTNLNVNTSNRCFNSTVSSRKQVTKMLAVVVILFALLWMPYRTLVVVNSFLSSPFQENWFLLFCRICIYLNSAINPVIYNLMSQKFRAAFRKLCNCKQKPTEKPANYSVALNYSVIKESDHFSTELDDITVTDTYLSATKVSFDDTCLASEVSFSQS
Sequence of Chromobox protein homolog 1 (Homo sapiens) (P83916 whole entry, looked up): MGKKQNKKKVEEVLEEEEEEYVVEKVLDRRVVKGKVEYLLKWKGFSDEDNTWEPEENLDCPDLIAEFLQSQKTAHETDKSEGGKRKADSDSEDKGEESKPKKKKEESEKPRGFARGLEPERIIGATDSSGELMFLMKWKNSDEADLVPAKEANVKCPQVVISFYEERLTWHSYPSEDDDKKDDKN
Sequence of Transient receptor potential cation channel subfamily V member 1 (Homo sapiens) (Q8NER1 whole entry, looked up): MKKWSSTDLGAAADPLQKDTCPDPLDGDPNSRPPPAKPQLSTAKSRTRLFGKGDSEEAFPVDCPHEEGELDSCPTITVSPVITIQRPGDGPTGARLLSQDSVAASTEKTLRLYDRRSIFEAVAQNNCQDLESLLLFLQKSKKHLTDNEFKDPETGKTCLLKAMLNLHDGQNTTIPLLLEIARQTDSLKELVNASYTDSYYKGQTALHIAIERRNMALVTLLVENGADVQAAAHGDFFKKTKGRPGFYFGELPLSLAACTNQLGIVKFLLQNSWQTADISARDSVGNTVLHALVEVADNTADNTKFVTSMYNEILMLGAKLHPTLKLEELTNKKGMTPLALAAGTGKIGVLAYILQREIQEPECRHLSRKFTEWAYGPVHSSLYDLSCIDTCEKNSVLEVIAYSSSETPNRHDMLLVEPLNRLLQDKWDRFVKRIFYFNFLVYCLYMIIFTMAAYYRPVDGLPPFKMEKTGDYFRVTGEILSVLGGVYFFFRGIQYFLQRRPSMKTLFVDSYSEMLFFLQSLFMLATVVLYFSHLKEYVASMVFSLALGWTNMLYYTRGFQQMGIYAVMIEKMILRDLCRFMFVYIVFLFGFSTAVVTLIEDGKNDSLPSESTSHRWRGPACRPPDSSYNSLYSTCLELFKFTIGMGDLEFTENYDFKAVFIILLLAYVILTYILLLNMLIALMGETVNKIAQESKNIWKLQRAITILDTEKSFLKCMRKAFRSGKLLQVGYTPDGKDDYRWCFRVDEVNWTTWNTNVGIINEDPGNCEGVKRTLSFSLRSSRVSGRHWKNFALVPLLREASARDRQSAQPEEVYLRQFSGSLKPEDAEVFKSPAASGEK
Sequence of Thyrotropin receptor (Homo sapiens) (P16473 whole entry, looked up): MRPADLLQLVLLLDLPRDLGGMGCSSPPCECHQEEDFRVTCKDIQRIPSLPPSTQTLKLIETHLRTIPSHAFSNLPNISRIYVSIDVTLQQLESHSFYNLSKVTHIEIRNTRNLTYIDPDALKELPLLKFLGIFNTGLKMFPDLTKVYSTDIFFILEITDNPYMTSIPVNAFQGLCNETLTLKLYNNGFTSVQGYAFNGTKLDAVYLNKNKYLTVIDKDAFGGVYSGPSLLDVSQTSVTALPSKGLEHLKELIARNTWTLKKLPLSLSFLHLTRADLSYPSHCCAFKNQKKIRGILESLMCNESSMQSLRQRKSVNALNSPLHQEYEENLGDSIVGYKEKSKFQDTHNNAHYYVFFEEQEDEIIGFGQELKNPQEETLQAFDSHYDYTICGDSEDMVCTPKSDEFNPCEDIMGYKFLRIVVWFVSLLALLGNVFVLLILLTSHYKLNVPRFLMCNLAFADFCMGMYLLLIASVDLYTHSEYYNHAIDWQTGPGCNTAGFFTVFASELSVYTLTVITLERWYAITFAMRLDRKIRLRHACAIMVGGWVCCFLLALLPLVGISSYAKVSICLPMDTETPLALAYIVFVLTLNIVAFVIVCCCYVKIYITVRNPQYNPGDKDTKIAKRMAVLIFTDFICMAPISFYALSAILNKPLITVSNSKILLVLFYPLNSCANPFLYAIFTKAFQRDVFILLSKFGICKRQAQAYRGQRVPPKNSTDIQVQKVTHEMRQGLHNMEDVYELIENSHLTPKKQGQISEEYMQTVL
Sequence of Flap endonuclease 1 (Homo sapiens) (P39748 whole entry, looked up): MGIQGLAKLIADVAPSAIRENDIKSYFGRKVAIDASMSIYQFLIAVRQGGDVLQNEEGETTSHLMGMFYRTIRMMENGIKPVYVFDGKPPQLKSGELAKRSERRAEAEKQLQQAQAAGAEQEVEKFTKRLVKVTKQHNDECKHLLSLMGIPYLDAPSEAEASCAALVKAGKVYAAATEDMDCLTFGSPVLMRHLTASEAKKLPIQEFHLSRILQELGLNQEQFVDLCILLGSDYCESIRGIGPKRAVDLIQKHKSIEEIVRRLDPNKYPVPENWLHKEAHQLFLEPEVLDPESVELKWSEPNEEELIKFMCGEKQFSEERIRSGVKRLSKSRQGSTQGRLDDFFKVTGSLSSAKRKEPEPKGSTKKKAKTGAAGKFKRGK
Sequence of Beta-2 adrenergic receptor (Homo sapiens) (P07550 whole entry, looked up): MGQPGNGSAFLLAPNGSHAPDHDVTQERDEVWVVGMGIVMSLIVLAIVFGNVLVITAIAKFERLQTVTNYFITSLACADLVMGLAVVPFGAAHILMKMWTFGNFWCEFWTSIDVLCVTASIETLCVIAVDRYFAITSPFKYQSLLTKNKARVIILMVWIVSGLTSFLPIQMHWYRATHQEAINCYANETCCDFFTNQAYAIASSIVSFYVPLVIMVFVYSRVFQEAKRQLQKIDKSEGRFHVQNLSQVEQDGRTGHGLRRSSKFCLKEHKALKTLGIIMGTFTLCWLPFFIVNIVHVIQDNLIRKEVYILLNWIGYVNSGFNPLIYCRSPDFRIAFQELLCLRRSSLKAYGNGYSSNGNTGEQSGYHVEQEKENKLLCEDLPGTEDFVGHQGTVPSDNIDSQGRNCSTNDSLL

O=[N+]([O-])c1ccc(O[C@@H]2O[C@H](CO)[C@@H](O)[C@H](O)[C@H]2F)c([N+](=O)[O-])c1
inactive: outcome [1] | outcome [2] | Potency [3] | Potency [4] | outcome [5] | Potency [6] | Potency [7] | Potency [8] | Potency [9] | outcome [10] | outcome [11] | outcome [12] | Potency [13] | outcome [14] | outcome [15] | Potency [16] | activation [17] 1.06% | Potency [18]
